Source: PubChem BioAssay
The full list was thinned out, with hits kept by preference.
CD40 NFkB inh = CD40 pathway inhibition in BL2 cells | BL2 NF-kB luciferase reporter, CD40L-induced, 4 h | inhibition, % at 10 µM | 83,000 compounds, 0.94% hits | AID 1053188;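 active = mean inhibition of at least 50% with a set share of replicates also reaching that level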;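 note: 0% = neutral control wells and 100% = IKK inhibitor VII at 50 µM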
Active calls of the source: *; [ ] = another dose, or the depositor's remark.

SMILES	CD40 NFkB inh
COc1ccc(N2CCN(C(=O)Cn3c(=O)c4cccn4c4cccnc43)CC2)cc1	-5
CNC[C@H]1Oc2ccc(NS(C)(=O)=O)cc2CC(=O)N(C)C[C@H]1C	-1
Oc1ccc(Cc2ccccc2)c2cccnc12	83*
O=C(Nc1ccc(F)cc1)c1nn(-c2ccccc2)c(=O)cc1Cl	85*
COC(=O)C(CC(C)C)NC(=O)C(N)Cc1ccccc1 (stereo not drawn)	12
COc1ccc2c3c(n(C)c2c1)[C@H](CO)N(C(=O)Nc1ccc(F)cc1)CC31CCN(S(=O)(=O)c2cccc(C)c2)CC1	44[25 µM]
COc1ccccc1NC(=O)N(C)C[C@H]1OCc2ccccc2-c2c(n(C)c3ccccc23)C(=O)N([C@@H](C)CO)C[C@H]1C	1
O=C(C1CCOCC1)N1CC(=O)N2[C@@H](CO)[C@@H](c3ccc(C#CCc4ccccc4)cc3)[C@@H]2C1	5[25 µM]
C[C@@H]1CN([C@H](C)CO)C(=O)c2ccccc2-c2ccccc2CO[C@H]1CN(C)C(=O)Nc1cccc(Cl)c1Cl	17[25 µM]
CCOC(=O)c1c(-c2ccc(C)o2)csc1NC(=O)CN1CCOCC1	-1
COCC(=O)Nc1ccc2c(c1)C(=O)N(C)[C@@H]1CC[C@@H](CC(=O)N3CCc4ccccc4C3)O[C@@H]1CO2	-7[25 µM]
Cc1nnnn1/C(=C\c1ccccc1)C(=O)OCC(=O)Nc1ccc(Cl)cc1F	78*
CC(C)NC(=O)Nc1ccc2c(c1)CC(=O)N(C)C[C@@H](C)[C@@H](CN(C)S(C)(=O)=O)O2	-5
COc1ccccc1C(=O)Nc1ccc2c(c1)C(=O)N(C)[C@H]1CC[C@H](CC(=O)Nc3cc(F)ccc3F)O[C@@H]1CO2	30[25 µM]
c1ccc(N=Nc2ccc(C3=NCCO3)cc2)cc1	14
N#Cc1ccc(-c2ccc3c(c2)[C@H]2[C@H](CCN2C(=O)C2CCC2)[C@H](CO)N3)cc1	-9
CC(C)[C@H](C)NC(=O)N(C)C[C@H]1OCc2ccccc2-c2c(n(C)c3ccccc23)C(=O)N([C@@H](C)CO)C[C@H]1C	2
C[C@@H]1CCCCO[C@@H](CN(C)CC2CCCCC2)[C@H](C)CN([C@H](C)CO)C(=O)c2cc(NC(=O)Nc3ccc(C(F)(F)F)cc3)ccc2O1	-8
O=C(NCC[C@@H]1CC[C@H](NC(=O)c2ccncc2)[C@H](CO)O1)Nc1ccc(Cl)cc1	-2[25 µM]
O=C1N[C@H](Cc2ccccc2)COCc2cn(nn2)CC[C@H]1Cc1ccccc1	-2
C[C@@H]1CN([C@H](C)CO)S(=O)(=O)c2ccc(-c3cncnc3)cc2O[C@H]1CN(C)Cc1ccncc1	-10[25 µM]
C[C@H]1CN([C@@H](C)CO)C(=O)c2ccccc2-c2ccccc2CO[C@@H]1CN(C)C(=O)Nc1ccc(F)cc1	-8
C[C@@H]1CC(=O)N[C@@H](c2ccccc2)C/C=C\C[C@H](c2ccc3c(c2)OCO3)NC1=O	-6[25 µM]
C[C@@H]1CN(C)C(=O)Cc2cc(N)ccc2O[C@@H]1CN(C)C(=O)OC(C)(C)C	2
OC(CN1CCCCC1)c1ccc(Br)cc1 (stereo not drawn)	2
SMILES	CD40 NFkB inh
O=C1CC(c2cccs2)Sc2nc3ccccc3n21 (stereo not drawn)	-108
CC(=O)N(C)c1ccc(C=C2C=Cc3ccccc32)cc1	72*
Cc1nn2c(-c3cccnc3)ccnc2c1-c1ccccc1	-67
N#C[C@@H]1[C@H](c2ccc(C#CC3CCCCC3)cc2)[C@@H](CO)N1C(=O)Nc1ccc(F)cc1	77*[25 µM]
O=C(C1CCOCC1)N1CC2(C1)[C@H](c1ccccc1)[C@@H](CO)N2Cc1ccccc1F	1[25 µM]
C[C@@H]1CN([C@H](C)CO)C(=O)c2c(c3ccccc3n2C)-c2ccccc2CO[C@@H]1CN(C)S(=O)(=O)c1ccc(Cl)cc1	0
O=C(C[C@H]1C[C@@H]2c3cc(NS(=O)(=O)c4ccccc4)ccc3O[C@@H]2[C@@H](CO)O1)N1CCOCC1	-6[25 µM]
Cc1ccc(C(=O)Nc2nc3ccccc3n2CCN2CCCC2)cc1	-62
O=C1CN(S(=O)(=O)Cc2ccccc2)C[C@@H]2[C@@H](c3ccc(C#CC4CC4)cc3)[C@@H](CO)N12	8
C[C@@H]1CN(C)C(=O)c2cccc(N(C)C)c2O[C@@H]1CN(C)S(C)(=O)=O	-7
CCc1cnc(N2[C@H](C#N)[C@H](c3ccc(C#CCC4CCCC4)cc3)[C@H]2CO)s1	5[25 µM]
Cc1ccc(C)c(N(CC(=O)N(C)C)S(C)(=O)=O)c1	4
O=C(N/N=C/c1cccc(O)c1)c1ccc2c(c1)OCCO2	75*
C/C=C/c1ccc([C@H]2[C@H](CO)N(C(C)=O)[C@H]2CN(C)C(=O)c2ccccn2)cc1	20[25 µM]
COCCCNc1ccn2nc(-c3cc(OC)c(OC)c(OC)c3)cc2n1	1
COc1ccc(NC(=O)N2C[C@@H]3N[C@H](C2)C3c2ccc(-c3cccc(F)c3)cc2)cc1 (stereo partly drawn)	-5[25 µM]
N#CC1(NC(=O)COC(=O)c2ccc(Cl)nc2)CCCCC1	3
CC(=O)Cn1ncc(Br)c(Br)c1=O	99*
CC(C)NC(=O)Nc1ccc2c(c1)CC(=O)N(C)C[C@@H](C)[C@@H](CN(C)C(=O)NC(C)C)O2	14
c1ccc2c(c1)oc1c(Nc3ccc4c(c3)OCCO4)ncnc12	-70
Cc1nn2c(NCc3cccnc3)c3c(nc2c1-c1ccccc1)CCC3	13
CC(C)[C@H](C)NC(=O)N(C)C[C@H]1OCc2ccccc2-c2ccccc2C(=O)N([C@@H](C)CO)C[C@H]1C	-4
O=C(Nc1ccccc1)N1CCCCN2[C@@H](CO)[C@@H](c3ccc(-c4ccncc4)cc3)[C@@H]2C1	-2[25 µM]
COc1cccc(NC(=O)N2CC(=O)N3[C@H](CO)[C@@H](c4ccc(C#CCC5CCCC5)cc4)[C@H]3C2)c1	64*[25 µM]
CCOC(=O)c1cc2c(ccn2C)n1Cc1ccc(Cl)cc1	10
SMILES	CD40 NFkB inh
CC(C)(C)C(=O)COC(=O)c1ccc(N)c([N+](=O)[O-])c1	-65
CNC[C@H]1Oc2ccc(NC(C)=O)cc2C(=O)N(C)C[C@H]1C	-11
CCOC(=O)Cn1cnc2sc3c(c2c1=O)CCC3	56*
O=C(C1CCCC1)N1[C@@H]2CN(S(=O)(=O)c3ccccc3)c3ccccc3[C@@H]2[C@@H]1CO	9
OC[C@@H]1[C@H](c2ccc(C3=CCCCC3)cc2)[C@@H](CNC2CCCC2)N1CC1CC1	-1
O=C(NC[C@@H]1[C@@H](c2ccccc2)[C@@H](CO)N1Cc1ccccn1)C1CCCC1	-7[25 µM]
Cc1ccnc(NC(=O)c2ccc(OCC3CCCO3)cc2)c1 (stereo not drawn)	87*
CCCNC(=O)N1[C@H](C#N)[C@@H](c2ccc(-c3ccccc3F)cc2)[C@H]1CO	9[25 µM]
Cc1nc(-c2ccc3c(c2)OCCO3)cs1	-73
CC(C)C(NC(=O)CN1C(=O)c2ccccc2S1(=O)=O)C(C)C	-1
C=C(CC)C(=O)c1ccc(OCC(=O)O)c(Cl)c1Cl	41*
N#C[C@@H]1N[C@H](CO)[C@@H]1c1ccc(C#CC2CCCC2)cc1	-10
Cc1nnc(NC(=O)c2cc3ccccc3o2)s1	-72
